Laboratory results reported in PubChem BioAssay (EPA / NIEHS).
Records with an inconclusive call do not appear. The source made the active and inactive calls. Rule for the calls, unless noted: active = hit-call score of the fitted dose curve at least 0.9, where 1 is the maximum; inconclusive = response in the unintended direction; inactive = score below 0.9.

How the values were obtained:
[1] = target: Cellular tumor antigen p53 (Homo sapiens) (UniProt P04637); assay: TOX21_p53_BLA_p2_ratio: Tox21 HCT-116 p53 Agonism Beta-lactamase Assay, Ratio, Phase 2 (AID 2283592)
Chain of Cellular tumor antigen p53 (Homo sapiens) (P04637 whole entry, looked up): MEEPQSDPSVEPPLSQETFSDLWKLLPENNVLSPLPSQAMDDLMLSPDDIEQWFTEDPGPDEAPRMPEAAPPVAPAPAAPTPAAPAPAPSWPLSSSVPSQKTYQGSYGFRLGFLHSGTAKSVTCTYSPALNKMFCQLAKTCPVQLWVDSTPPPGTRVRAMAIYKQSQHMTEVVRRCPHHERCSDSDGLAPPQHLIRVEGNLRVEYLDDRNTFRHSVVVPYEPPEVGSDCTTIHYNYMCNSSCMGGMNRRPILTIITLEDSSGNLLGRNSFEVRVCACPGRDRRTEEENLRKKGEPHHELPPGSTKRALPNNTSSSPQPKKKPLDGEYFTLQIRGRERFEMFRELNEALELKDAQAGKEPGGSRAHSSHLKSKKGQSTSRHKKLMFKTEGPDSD
In short: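 DMSO-normalized, positive-direction endpoint derived from the 460 nm/530 nm FRET ratio in HCT116 p53 beta-lactamase reporter cells exposed 16 h at 37C and loaded with CCF4-AM for 2 h.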

[2] = TOX21_p53_BLA_p3_viability: Viability Assessment in the Tox21 HCT-116 p53 Agonism Beta-lactamase Assay, Phase 3 (AID 2283593);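 note: cells exposed to compound for 16 h before reading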
In short: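 Cellular ATP was quantified by CellTiter-Glo luminescence, read after 30 min at room temperature. Beforehand, HCT116 cells (4000/well) received compound 5 h post-seeding, 217-fold diluted from DMSO, then incubated 16 h at 37C.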

[3] = TOX21_p53_BLA_p4_viability: Viability Assessment in the Tox21 HCT-116 p53 Agonism Beta-lactamase Assay, Phase 4 (AID 2283597);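 note: hits lower the luminescence signal meaning cytotoxicity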
In short: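 In this multiplexed secondary endpoint, HCT116 cells (4000 per well, compound at 5 h, 16 h treatment) received CellTiter-Glo after the beta-lactamase read. Luminescence after 30 min RT reflects ATP, and falling signal marks cytotoxicity.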

[4] = target: Cellular tumor antigen p53 (Homo sapiens) (UniProt P04637); assay: TOX21_p53_BLA_p5_ratio: Tox21 HCT-116 p53 Agonism Beta-lactamase Assay, Ratio, Phase 5 (AID 2283599)
In short: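 Beta-lactamase reporter ratio (blue 460 nm over green 530 nm, 405 nm excitation) after 2 h CCF4-AM loading, in HCT-116 cells exposed 16 h at 37 C to compounds pinned at 217-fold dilution. Increases relative to DMSO baseline scored.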

[5] = TOX21_p53_BLA_p5_viability: Viability Assessment in the Tox21 HCT-116 p53 Agonism Beta-lactamase Assay, Phase 5 (AID 2283600)
In short: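 Here cell health was gauged by ATP levels in wells holding 4000 cells, each treated 16 h with DMSO-delivered compounds at 217-fold dilution; reduced luminescence marked toxicity.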

[6] = target: Cellular tumor antigen p53 (Homo sapiens) (UniProt P04637); assay: TOX21_p53_BLA_p4_ratio: Tox21 HCT-116 p53 Agonism Beta-lactamase Assay, Ratio, Phase 4 (AID 2283601)
In short: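 Signal is the blue/green (460nm/530nm) ratio of cleaved versus uncleaved CCF4-AM substrate, read after 2 h substrate loading. Cells were HCT116 carrying the p53-responsive beta-lactamase reporter, dosed 16 h at 37C, 5% CO2; CellTiter-Glo measured in parallel.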

[7] = target: Cellular tumor antigen p53 (Homo sapiens) (UniProt P04637); assay: TOX21_p53_BLA_p3_ratio: Tox21 HCT-116 p53 Agonism Beta-lactamase Assay, Ratio, Phase 3 (AID 2283596)
In short: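 Cells were seeded at 4000/well, rested 5 h at 37C, then dosed with DMSO compound solutions (217-fold dilution) for 16 h. CCF4-AM substrate was loaded for 2 h at room temperature, and the 460/530 nm emission ratio was fitted for gain of signal versus DMSO.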

[8] = CCTE_Harrill_HTTr_Viability_MCF7: CCTE's 6-hour Cell Viability Assessment for the High-Throughput Transcriptomics (HTTr) Platform, in MCF-7 cells cultured in DMEM + 10% fetal bovine serum, Harrill Lab (AID 2284010; active = hit-call score of the fitted dose curve at least 0.9, where 1 is the maximum; inactive = score below 0.9)
In short: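 Propidium iodide exclusion, imaged by high-content analysis, gauged viability after a six-hour exposure across eight concentrations. Cells were MCF-7 grown in DMEM with 10% fetal bovine serum; fits run in both directions against DMSO.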

[9] = CCTE_Harrill_HTTr_Apoptosis_MCF7: CCTE's 6-hour Apoptosis Assessment for the High-Throughput Transcriptomics (HTTr) Platform, in MCF-7 cells cultured in DMEM + 10% fetal bovine serum, Harrill Lab (AID 2284011; active = hit-call score of the fitted dose curve at least 0.9, where 1 is the maximum; inactive = score below 0.9)
In short: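 Apoptosis in MCF-7 cells grown in DMEM with 10% fetal bovine serum was scored after a six hour exposure by high content imaging of caspase-3/7 activation (CellEvent Caspase 3/7 Green), with DMSO serving as negative control and baseline.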

[10] = CCTE_Harrill_HTTr_CellCount_MCF7: CCTE's Cell Proliferation Assessment for the High-Throughput Transcriptomics (HTTr) Platform, Harrill Lab (AID 2284012);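 note: cells exposed to compound for six hours; intended direction is loss of nuclei count meaning fewer cells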
In short: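 Cell count from high-content imaging of Hoechst-labeled nuclei serves as viability/growth readout. Chemicals were applied to MCF-7 cells in eight concentrations for six hours, with fitting in both directions relative to DMSO.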

PGR (gene 5241) [11] = target: PGR (gene 5241) (UniProt P06401); assay: TOX21_PR_BLA_Followup_Agonist_ratio: Tox21 HEK293 Progesterone Receptor (PR) Agonism Beta-lactamase Follow-Up Assay, Ratio (AID 2283933)
Chain of PGR (gene 5241) (P06401 whole entry, looked up): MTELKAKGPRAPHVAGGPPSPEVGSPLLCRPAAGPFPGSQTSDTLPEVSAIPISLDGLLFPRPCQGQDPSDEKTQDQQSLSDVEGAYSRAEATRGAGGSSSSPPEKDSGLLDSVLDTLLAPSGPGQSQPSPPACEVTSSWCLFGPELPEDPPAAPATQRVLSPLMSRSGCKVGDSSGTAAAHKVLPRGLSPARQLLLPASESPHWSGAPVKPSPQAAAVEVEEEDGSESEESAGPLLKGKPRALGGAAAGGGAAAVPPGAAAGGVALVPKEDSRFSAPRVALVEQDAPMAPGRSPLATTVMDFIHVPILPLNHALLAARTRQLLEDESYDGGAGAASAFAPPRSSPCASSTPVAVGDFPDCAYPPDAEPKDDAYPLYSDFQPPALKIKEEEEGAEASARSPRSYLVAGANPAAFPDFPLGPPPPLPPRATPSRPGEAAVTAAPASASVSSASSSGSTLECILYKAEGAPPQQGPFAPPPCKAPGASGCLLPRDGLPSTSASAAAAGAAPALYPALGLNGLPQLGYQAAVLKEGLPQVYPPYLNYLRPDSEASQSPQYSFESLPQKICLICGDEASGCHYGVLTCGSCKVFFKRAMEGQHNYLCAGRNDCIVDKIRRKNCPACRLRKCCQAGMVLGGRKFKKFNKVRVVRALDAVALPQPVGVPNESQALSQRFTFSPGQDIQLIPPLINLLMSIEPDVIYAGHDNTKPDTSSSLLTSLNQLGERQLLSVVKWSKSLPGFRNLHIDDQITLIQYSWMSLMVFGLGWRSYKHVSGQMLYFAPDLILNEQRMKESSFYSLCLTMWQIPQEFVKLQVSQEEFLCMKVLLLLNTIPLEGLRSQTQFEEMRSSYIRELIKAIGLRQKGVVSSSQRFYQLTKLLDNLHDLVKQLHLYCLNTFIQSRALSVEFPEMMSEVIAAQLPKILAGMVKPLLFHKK
In short: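 Beta-lactamase reporter readout: ratio of cleaved (ch2) to uncleaved (ch1) substrate after 2 h room-temperature loading, following 16 h compound exposure at 37C. Cells were PR-UAS-bla HEK293T in 2% charcoal-stripped FBS medium. Viability was multiplexed by CellTiter-Glo.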

PGR (gene 5241) [12] = target: PGR (gene 5241) (UniProt P06401); assay: TOX21_PR_BLA_Followup_Antagonist_ratio: Tox21 HEK293 Progesterone Receptor (PR) Antagonism Beta-lactamase Follow-Up Assay, Ratio (AID 2283934);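 note: PR-UAS-bla HEK293T cells stimulated with 1 nM R5020 agonist for 16 hr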
In short: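 Readout is the blue/green (ch2/ch1) substrate cleavage ratio after 2 hours at room temperature, following 16 hr co-treatment of PR-bla HEK293T cells with compound and 1nM promegestone. Multiplexed CellTiter-Glo viability flags cytotoxicity; DMSO baseline.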

[13] = TOX21_PR_BLA_Followup_Agonist_viability: Viability Assessment in the Tox21 HEK293 Progesterone Receptor (PR) Agonism Beta-lactamase Follow-Up Assay (AID 2283935);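 note: signal loss means lower viability so actives are cytotoxic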
In short: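 Run multiplexed with the beta-lactamase FRET read, this endpoint measures ATP by CellTiter-Glo luminescence (30 min, room temperature). PR-UAS-bla HEK293T cells received compound 6 hr after plating and were then incubated 16 hr at 37C in 2% stripped serum.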

PGR (gene 5241) [14] = target: PGR (gene 5241) (UniProt P06401); assay: TOX21_PR_LUC_Followup_Agonist: Tox21 HEK293 Progesterone Receptor (PR) Agonism Luciferase Follow-Up Assay (AID 2283937; active = hit-call score of the fitted dose curve at least 0.9, where 1 is the maximum; inactive = score below 0.9)
In short: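 Agonism scored as luciferase induction over DMSO, read by ONE-Glo after 30 min at RT. Compounds were incubated 16 h at 37C on HEK293-PR-A-luc cells (3,000/well, pre-plated 5 h) previously grown 5 days in charcoal-stripped serum.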

PGR (gene 5241) [15] = target: PGR (gene 5241) (UniProt P06401); assay: TOX21_PR_LUC_Followup_Antagonist: Tox21 HEK293 Progesterone Receptor (PR) Antagonism Luciferase Follow-Up Assay (AID 2283938);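 note: curve fitted upward as signal gain over DMSO baseline despite antagonist label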
In short: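 Luciferase reporter in HEK293-PR-A-luc cells: 16 h compound treatment at 37C, ONE-Glo luminescence detection, DMSO as negative control and baseline.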

[16] = TOX21_PR_LUC_Followup_Antagonist_viability: Viability Assessment in the Tox21 HEK293 Progesterone Receptor (PR) Antagonism Luciferase Follow-Up Assay (AID 2283940)
In short: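 Viability counter-readout: cellular ATP measured by luciferase luminescence after 16 h compound exposure at 37C of HEK293-PR-A-luc cells, which had been cultured in charcoal-stripped serum and seeded 5 h beforehand.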

[17] = TOX21_PR_LUC_Followup_Agonist_viability: Viability Assessment in the Tox21 HEK293 Progesterone Receptor (PR) Agonism Luciferase Follow-Up Assay (AID 2283941);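 note: loss of signal means cytotoxicity so actives lower viability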
In short: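 Cytotoxicity counter-readout in the PR-A luciferase reporter line HEK293, with 16 h compound exposure at 37C after cells were cultured in charcoal-stripped serum. Cellular ATP quantified by CellTiter-Glo luminescence.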

Measured: AC50

CCCCCCCCCCCCCCC(=O)NC(CO)CCCCCCCCCCCCCC (centres undefined)
inactive: [1] | [2] | [3] | [4]

CN(C(=O)C(Cl)Cl)c1ccc(OC(=O)c2ccco2)cc1
inactive: [1] | [2] | [3]

CCSc1ccc2c(c1)N(CCCN1CCN(C)CC1)c1ccccc1S2
inactive: [1] | [2] | [3] | [4] | [5] | [6]

CC1CS(=O)(=O)CCN1N=Cc1ccc([N+](=O)[O-])o1 (centres undefined)
inactive: [1] | [2] | [3] | [4] | [5]

CC(=O)CC(=O)c1ccccc1
inactive: [1] | [2] | [4] | [5] | [6]

O=C(CCCCCCCCCCCCC1CCCC1)Nc1ccc(S(=O)(=O)c2ccc(NC(=O)CCCCCCCCCCCCC3CCCC3)cc2)cc1
inactive: [1] | [3] | [4] | [6]

COC(=O)CCCCCCCC(=O)OC
inactive: [2] | [3] | [4] | [5]

N#CC1(O)CCCCC1
inactive: [1] | [2] | [6]

Cc1cn([C@H]2C[C@H](O)[C@@H](CO)O2)c(=O)[nH]c1=O
inactive: [1] | [7] | [3] | [4] | [5] | [6]

Cc1cnc(C(=O)NCCc2ccc(S(=O)(=O)NC(=O)NC3CCCCC3)cc2)cn1
inactive: [1] | [7] | [3] | [4] | [5] | [6] | [8] | [9] | [10]

CC(=O)OC(C(=O)c1ccccc1)c1ccccc1 (centres undefined)
inactive: [1] | [2] | [3] | [4] | [6]

c1ccc(SSc2ccccc2)cc1
inactive: [1] | [2] | [3] | [4] | [6]

N[C@@H](Cc1cnc[nH]1)C(=O)O
inactive: [1] | [2] | [3] | [5]

NC(=O)CC[C@@H]1NC(=O)[C@H](Cc2ccccc2)NC(=O)[C@H](Cc2ccc(O)cc2)NC(=O)CCSSC[C@@H](C(=O)N2CCC[C@H]2C(=O)N[C@@H](CCCN=C(N)N)C(=O)NCC(N)=O)NC(=O)[C@H](CC(N)=O)NC1=O
inactive: [1] | [7] | [4] | [6]

CCOc1ccc(NC(=O)OC(C)C)cc1OCC
inactive: [1] | [2] | [3] | [4] | [6]

CC(=O)OCC(=O)[C@@]1(O)CC[C@H]2[C@@H]3CCC4=CC(=O)C=C[C@]4(C)[C@H]3[C@@H](O)C[C@@]21C
active: PGR (gene 5241) [14] 2280 nM
inactive: PGR (gene 5241) [11] | PGR (gene 5241) [12] | [13] | PGR (gene 5241) [15] | [16] | [17]
